Measured values from PMC7862700, “An all-to-all approach to the identification of sequence-specific readers for epigenetic DNA modifications on cytosine”.

Tests used:
Test in all cases: DAPPL (digital affinity profiling via proximity ligation, sequencing); 10 mM Tris-HCl pH 7.5, 50 mM NaCl, 1 mM DTT, 4% glycerol, room temperature, 30 min; GST-TFs on glutathione beads, 16-mer random dsDNA library, 0.1% formaldehyde crosslink after washing; high values mean tight binding
FLI1 = molecular target: T1, FLI1 (Homo sapiens, UniProt Q01543 1-452); settings: protein: recombinant; tags: N-terminal GST; dsDNA, one strand shown
T1 sequence: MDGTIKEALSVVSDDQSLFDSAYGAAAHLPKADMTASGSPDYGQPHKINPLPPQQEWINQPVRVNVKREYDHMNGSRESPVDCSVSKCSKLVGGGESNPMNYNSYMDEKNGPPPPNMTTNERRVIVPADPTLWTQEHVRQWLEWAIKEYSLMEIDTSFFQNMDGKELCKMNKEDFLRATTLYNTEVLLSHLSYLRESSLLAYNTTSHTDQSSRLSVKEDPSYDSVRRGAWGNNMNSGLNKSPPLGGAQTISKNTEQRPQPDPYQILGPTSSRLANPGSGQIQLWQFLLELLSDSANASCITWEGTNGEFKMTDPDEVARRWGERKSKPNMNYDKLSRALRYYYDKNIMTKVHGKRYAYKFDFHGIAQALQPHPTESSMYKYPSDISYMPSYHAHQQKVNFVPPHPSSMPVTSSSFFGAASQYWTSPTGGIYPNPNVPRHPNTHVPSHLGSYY
Outline: (§1)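 Sequencing on an Illumina NextSeq500 followed washing, crosslinking with 0.1% formaldehyde, proximity ligation (BsaI/T4 ligase, 1 h, 37 °C) and PCR amplification of pools that had been incubated for 30 min at room temperature with 200 nmole of a random double-stranded 16-mer DNA library in Tris/NaCl/DTT/glycerol buffer. Each pool held DNA-barcoded human transcription factors, expressed in yeast as GST fusions and captured on glutathione beads, plus a tag-only sample. Binding signal is a hexamer's read frequency for a factor divided by its frequency in the tag-only sample.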

ELK1 = molecular target: T2, ELK1 (Homo sapiens, UniProt P19419 1-428); settings: protein: recombinant; tags: N-terminal GST; dsDNA, one strand shown
T2 sequence: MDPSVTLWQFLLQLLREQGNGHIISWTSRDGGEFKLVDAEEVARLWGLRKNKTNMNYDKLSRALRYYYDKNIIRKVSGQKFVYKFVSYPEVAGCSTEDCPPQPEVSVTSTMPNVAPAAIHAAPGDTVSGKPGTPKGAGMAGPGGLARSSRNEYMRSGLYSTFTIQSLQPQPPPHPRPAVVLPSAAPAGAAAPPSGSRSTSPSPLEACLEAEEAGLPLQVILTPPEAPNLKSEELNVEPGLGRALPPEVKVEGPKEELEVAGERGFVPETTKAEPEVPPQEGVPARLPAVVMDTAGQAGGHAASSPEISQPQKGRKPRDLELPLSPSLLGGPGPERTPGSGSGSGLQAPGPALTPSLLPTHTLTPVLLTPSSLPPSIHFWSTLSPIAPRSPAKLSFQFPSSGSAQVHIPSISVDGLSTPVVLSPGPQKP
Outline: as §1

GABPA = molecular target: T3, GABPA (Homo sapiens, UniProt Q06546 1-454); settings: protein: recombinant; tags: N-terminal GST; dsDNA, one strand shown
T3 sequence: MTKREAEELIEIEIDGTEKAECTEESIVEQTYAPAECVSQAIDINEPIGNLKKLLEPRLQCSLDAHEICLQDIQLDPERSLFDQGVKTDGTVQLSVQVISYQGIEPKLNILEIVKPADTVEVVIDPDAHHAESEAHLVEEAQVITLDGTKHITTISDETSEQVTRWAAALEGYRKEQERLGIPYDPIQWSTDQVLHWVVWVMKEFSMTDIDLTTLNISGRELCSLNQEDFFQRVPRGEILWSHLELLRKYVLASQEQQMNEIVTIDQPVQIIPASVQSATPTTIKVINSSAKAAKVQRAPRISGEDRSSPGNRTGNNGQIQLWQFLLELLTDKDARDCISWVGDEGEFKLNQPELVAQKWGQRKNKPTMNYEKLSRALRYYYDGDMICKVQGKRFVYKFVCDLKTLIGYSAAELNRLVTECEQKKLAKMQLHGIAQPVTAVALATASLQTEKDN
Outline: as §1

ERG = molecular target: T4, ERG (Homo sapiens, UniProt P11308 1-479); settings: protein: recombinant; tags: N-terminal GST; dsDNA, one strand shown
T4 sequence: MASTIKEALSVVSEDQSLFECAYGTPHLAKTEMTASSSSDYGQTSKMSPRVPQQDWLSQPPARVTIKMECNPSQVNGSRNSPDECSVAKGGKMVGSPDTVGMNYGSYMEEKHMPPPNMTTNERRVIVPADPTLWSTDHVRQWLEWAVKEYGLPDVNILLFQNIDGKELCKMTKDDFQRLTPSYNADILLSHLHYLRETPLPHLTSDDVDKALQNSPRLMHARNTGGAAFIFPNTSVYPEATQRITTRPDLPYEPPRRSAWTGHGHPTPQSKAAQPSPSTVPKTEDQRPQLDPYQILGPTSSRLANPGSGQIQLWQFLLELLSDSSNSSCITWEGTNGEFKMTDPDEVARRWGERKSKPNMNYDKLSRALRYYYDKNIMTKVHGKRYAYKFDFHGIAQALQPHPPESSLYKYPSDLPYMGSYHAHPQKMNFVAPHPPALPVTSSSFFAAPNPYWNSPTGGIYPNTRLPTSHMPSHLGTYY
Outline: as §1

ELF1 = ELF1 (Homo sapiens, UniProt P32519 1-619); settings: protein: recombinant; tags: N-terminal GST; dsDNA, one strand shown
Outline: as §1

EHF = molecular target: T5, EHF (Homo sapiens, UniProt Q9NZC4 1-300); settings: protein: recombinant; tags: N-terminal GST; dsDNA, one strand shown
T5 sequence: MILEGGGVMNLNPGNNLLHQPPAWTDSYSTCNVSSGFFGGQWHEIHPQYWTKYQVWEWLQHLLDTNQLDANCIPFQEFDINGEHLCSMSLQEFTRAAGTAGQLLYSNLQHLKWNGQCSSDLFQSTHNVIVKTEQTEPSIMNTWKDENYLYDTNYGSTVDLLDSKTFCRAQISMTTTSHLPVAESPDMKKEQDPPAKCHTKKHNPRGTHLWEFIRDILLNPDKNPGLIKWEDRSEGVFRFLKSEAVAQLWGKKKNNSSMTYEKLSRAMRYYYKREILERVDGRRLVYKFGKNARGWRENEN
Outline: as §1

SPI1 = SPI1 (Homo sapiens, UniProt P17947 1-270); settings: protein: recombinant; tags: N-terminal GST; dsDNA, one strand shown
Outline: as §1

SPIB = SPIB (Homo sapiens, UniProt Q01892 1-262); settings: protein: recombinant; tags: N-terminal GST; dsDNA, one strand shown
Outline: as §1

ELK3 = molecular target: T6, ELK3 (Homo sapiens, UniProt P41970 1-407); settings: protein: recombinant; tags: N-terminal GST; dsDNA, one strand shown
T6 sequence: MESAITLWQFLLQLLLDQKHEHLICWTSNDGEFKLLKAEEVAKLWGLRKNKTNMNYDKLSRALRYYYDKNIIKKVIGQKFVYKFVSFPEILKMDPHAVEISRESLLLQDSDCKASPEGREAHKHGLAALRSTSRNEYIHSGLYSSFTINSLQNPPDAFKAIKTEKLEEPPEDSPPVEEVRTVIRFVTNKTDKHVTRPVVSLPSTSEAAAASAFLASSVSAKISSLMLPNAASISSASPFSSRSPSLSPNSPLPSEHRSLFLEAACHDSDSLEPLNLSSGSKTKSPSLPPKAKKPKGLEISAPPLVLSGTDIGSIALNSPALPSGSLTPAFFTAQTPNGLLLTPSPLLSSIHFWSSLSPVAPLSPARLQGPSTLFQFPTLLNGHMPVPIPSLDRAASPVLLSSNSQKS
Outline: as §1

FEV = molecular target: T7, FEV (Homo sapiens, UniProt Q99581 1-238); settings: protein: recombinant; tags: N-terminal GST; dsDNA, one strand shown
T7 sequence: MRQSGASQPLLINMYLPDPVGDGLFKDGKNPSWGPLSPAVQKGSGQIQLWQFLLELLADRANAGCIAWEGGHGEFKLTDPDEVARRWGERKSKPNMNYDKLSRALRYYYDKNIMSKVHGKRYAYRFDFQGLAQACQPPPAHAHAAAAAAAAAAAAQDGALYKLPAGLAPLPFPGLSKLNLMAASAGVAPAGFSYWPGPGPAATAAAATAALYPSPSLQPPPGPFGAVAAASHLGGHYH
Outline: as §1

ETV5 = ETV5 (Homo sapiens, UniProt P41161 1-510); settings: protein: recombinant; tags: N-terminal GST; dsDNA, one strand shown
Outline: as §1

HSF1 = HSF1 (Homo sapiens, UniProt Q00613 1-529); settings: protein: recombinant; tags: N-terminal GST; chain copies: 3; dsDNA, one strand shown
Outline: as §1

SPIC = molecular target: T8, SPIC (Homo sapiens, UniProt Q8N5J4 1-248); settings: protein: recombinant; tags: N-terminal GST; dsDNA, one strand shown
T8 sequence: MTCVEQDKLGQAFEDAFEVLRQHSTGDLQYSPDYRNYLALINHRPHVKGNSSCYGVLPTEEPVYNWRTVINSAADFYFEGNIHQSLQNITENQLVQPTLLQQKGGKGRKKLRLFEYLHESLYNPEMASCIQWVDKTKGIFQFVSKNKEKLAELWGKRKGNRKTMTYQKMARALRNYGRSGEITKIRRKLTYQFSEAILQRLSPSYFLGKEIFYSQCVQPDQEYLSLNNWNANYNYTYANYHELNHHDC
Outline: as §1

ELF4 = ELF4 (Homo sapiens, UniProt Q99607 1-663); settings: protein: recombinant; tags: N-terminal GST; dsDNA, one strand shown
Outline: as §1

ELK4 = molecular target: T9, ELK4 (Homo sapiens, UniProt P28324-2 1-405); settings: protein: recombinant; tags: N-terminal GST; dsDNA, one strand shown
T9 sequence: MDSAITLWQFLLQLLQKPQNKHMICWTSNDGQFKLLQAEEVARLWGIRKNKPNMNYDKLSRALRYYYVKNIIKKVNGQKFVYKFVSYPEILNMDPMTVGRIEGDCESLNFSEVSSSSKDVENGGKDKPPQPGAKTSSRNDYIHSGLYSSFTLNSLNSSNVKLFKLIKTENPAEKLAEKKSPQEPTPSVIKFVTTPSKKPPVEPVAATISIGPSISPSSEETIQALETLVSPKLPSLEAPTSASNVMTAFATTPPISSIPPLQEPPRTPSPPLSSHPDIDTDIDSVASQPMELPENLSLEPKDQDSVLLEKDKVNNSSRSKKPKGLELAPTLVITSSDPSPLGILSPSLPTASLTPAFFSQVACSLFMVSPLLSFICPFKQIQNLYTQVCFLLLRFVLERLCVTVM
Outline: as §1

ETV2 = molecular target: T10, ETV2 (Homo sapiens, UniProt O00321 1-342); settings: protein: recombinant; tags: N-terminal GST; dsDNA, one strand shown
T10 sequence: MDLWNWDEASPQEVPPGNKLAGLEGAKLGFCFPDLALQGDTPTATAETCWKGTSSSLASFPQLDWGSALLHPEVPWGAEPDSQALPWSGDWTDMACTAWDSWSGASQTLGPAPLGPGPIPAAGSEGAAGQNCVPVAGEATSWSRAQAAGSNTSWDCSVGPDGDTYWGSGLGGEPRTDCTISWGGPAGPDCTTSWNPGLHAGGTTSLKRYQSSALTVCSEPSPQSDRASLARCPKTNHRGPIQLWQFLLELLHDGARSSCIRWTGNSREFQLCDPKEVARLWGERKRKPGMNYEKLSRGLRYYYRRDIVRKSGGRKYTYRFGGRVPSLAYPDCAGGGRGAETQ
Outline: as §1

ELF3 = molecular target: T11, ELF3 (Homo sapiens, UniProt P78545 1-371); settings: protein: recombinant; tags: N-terminal GST; dsDNA, one strand shown
T11 sequence: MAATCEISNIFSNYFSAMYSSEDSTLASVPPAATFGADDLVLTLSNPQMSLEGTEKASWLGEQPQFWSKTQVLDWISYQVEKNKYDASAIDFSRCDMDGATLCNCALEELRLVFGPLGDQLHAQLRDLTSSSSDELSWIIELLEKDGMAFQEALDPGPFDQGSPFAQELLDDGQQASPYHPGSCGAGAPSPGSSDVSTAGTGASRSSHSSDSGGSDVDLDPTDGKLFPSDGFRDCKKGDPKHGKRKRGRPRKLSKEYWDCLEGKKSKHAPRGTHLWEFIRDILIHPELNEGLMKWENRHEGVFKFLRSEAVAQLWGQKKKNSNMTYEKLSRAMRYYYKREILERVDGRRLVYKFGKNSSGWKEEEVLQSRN
Outline: as §1

CRX = CRX (Homo sapiens, UniProt O43186 1-299); settings: protein: recombinant; tags: N-terminal GST; dsDNA, one strand shown
Outline: as §1

ETV1 = ETV1 (Homo sapiens, UniProt P50549 1-477); settings: protein: recombinant; tags: N-terminal GST; dsDNA, one strand shown
Outline: as §1

ETV1, sequence (P50549 whole entry): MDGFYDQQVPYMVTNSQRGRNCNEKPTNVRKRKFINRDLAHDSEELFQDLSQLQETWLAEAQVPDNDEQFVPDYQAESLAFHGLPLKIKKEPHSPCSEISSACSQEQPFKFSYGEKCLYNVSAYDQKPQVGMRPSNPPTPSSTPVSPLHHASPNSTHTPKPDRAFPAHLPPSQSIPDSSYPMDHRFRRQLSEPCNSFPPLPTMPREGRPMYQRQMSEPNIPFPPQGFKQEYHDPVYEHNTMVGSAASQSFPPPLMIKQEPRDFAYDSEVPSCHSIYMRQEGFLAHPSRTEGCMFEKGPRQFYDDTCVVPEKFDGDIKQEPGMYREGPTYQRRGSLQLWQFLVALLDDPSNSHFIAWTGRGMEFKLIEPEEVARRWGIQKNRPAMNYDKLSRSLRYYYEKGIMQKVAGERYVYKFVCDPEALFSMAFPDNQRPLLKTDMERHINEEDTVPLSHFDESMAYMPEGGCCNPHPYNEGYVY
HSF1, sequence (Q00613 whole entry): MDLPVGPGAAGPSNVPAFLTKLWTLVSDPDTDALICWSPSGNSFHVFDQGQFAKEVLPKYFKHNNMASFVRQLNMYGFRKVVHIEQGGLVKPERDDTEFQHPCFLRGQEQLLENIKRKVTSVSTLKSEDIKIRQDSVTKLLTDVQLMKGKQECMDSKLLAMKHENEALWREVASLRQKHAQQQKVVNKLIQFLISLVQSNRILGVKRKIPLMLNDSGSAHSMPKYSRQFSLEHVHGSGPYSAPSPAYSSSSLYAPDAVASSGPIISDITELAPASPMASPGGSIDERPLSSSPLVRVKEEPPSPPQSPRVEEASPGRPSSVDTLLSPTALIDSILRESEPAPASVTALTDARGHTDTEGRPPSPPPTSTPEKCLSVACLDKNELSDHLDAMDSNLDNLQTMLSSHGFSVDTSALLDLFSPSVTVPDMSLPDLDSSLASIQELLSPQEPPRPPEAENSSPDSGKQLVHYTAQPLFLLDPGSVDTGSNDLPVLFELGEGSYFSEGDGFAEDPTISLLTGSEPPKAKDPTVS
CRX, sequence (O43186 whole entry): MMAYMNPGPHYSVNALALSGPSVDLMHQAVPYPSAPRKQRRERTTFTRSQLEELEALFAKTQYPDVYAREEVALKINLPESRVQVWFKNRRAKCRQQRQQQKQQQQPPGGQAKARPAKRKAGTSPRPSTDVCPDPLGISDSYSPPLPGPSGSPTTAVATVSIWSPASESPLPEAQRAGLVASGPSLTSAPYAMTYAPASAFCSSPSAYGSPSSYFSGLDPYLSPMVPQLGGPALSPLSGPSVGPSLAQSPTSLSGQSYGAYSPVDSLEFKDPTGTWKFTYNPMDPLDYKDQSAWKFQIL
ETV5, sequence (P41161 whole entry): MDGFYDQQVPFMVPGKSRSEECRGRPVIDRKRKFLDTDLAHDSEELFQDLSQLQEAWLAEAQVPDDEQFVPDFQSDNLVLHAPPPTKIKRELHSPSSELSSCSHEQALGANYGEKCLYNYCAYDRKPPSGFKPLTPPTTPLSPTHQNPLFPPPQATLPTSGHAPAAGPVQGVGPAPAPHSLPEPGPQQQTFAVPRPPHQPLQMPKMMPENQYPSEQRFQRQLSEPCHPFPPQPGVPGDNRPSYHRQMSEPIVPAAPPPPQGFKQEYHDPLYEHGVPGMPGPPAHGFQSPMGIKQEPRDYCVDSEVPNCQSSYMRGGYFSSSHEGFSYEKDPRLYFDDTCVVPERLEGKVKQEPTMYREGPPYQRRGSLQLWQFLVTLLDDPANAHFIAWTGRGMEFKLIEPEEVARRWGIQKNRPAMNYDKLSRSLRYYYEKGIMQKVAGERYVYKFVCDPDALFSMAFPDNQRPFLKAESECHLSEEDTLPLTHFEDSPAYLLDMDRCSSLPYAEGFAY
ELF1, sequence (P32519 whole entry): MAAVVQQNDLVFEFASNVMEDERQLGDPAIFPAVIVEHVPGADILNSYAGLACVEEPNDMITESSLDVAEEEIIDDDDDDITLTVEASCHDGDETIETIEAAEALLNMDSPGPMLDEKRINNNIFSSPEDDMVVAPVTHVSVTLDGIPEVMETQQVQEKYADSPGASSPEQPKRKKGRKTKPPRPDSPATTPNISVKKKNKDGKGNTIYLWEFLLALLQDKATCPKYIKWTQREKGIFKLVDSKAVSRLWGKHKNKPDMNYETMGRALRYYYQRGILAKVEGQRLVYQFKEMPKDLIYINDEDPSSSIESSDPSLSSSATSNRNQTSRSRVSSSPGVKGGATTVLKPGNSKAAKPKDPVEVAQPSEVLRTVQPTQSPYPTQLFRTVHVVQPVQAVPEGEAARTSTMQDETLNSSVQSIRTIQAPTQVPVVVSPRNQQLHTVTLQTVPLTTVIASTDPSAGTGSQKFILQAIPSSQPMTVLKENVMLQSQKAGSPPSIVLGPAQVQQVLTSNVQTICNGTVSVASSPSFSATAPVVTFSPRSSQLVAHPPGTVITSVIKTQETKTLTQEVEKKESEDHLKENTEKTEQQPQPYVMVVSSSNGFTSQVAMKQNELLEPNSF
ELF4, sequence (Q99607 whole entry): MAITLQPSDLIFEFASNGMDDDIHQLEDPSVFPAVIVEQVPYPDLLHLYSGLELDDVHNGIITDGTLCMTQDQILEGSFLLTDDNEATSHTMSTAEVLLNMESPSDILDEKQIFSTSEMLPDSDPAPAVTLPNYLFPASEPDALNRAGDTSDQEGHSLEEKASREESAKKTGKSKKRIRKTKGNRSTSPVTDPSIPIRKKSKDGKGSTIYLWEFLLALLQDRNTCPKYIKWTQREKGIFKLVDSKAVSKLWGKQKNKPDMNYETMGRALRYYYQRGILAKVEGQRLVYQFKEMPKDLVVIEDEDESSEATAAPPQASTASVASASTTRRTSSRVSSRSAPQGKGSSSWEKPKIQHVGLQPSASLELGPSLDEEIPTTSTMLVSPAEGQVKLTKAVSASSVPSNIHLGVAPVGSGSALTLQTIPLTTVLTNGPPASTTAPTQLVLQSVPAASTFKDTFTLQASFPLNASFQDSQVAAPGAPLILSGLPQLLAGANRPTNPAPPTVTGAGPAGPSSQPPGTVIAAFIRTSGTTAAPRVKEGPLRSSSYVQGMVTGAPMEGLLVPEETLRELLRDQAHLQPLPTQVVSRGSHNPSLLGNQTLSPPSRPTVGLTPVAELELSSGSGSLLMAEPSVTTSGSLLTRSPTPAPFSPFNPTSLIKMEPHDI
SPIB, sequence (Q01892 whole entry): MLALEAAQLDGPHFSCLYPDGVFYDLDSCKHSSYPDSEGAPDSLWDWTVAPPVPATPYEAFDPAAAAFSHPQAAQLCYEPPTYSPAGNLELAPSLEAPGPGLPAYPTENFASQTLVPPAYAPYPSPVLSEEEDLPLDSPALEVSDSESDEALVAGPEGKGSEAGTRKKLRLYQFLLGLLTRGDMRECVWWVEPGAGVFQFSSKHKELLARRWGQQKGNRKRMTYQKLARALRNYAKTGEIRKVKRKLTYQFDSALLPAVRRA

In the case of GTAAAA, the binding signal (FLI1) is reported as 1.05 fold enrichment (6-mer frequency, TF over GST control), the binding signal (ELK1) is reported as 1 fold enrichment (6-mer frequency, TF over GST control) and the binding signal (GABPA) is reported as 1.18 fold enrichment (6-mer frequency, TF over GST control). The binding signal (ERG) was 1.14 fold enrichment (6-mer frequency, TF over GST control), the binding signal (ELF1) was 1.13 fold enrichment (6-mer frequency, TF over GST control) and the binding signal (EHF) was 1.16 fold enrichment (6-mer frequency, TF over GST control). For the same sequence, the binding signal (SPI1) was 1.3 fold enrichment (6-mer frequency, TF over GST control), the binding signal (SPIB) was 1.1 fold enrichment (6-mer frequency, TF over GST control) and the binding signal (ELK3) was 1.11 fold enrichment (6-mer frequency, TF over GST control). The binding signal (FEV) was 1.07 fold enrichment (6-mer frequency, TF over GST control), the binding signal (ETV5) was 1.19 fold enrichment (6-mer frequency, TF over GST control) and the binding signal (HSF1) was 1.11 fold enrichment (6-mer frequency, TF over GST control). The binding signal (SPIC) was 1.13 fold enrichment (6-mer frequency, TF over GST control), the binding signal (ELF4) was 1.14 fold enrichment (6-mer frequency, TF over GST control) and the binding signal (ELK4) was 1.02 fold enrichment (6-mer frequency, TF over GST control). For the same sequence, the binding signal (ETV2) was 1.21 fold enrichment (6-mer frequency, TF over GST control), the binding signal (ELF3) was 1.13 fold enrichment (6-mer frequency, TF over GST control) and the binding signal (CRX) was 1.03 fold enrichment (6-mer frequency, TF over GST control). For the same sequence, the binding signal (ETV1) was 1.06 fold enrichment (6-mer frequency, TF over GST control).
